Source: the supplement of paper PMC3545927
The list shows a part of the results. The hit rate among all sequences tested is not known here.

Target: furin, P09958
Experiment: furin cleavage Z-score vs untreated control; higher = more cleavage, active = 3.5 or more, inactive = 1 or less, 8 variable residues between constant flanks
Outline: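 Reactions of 0.01 ml ran for 7.5, 15 or 30 min in 50 mM HEPES pH 7.5 with CaCl2 and NaCl, at 1:10 enzyme:substrate. In them, purified furin acted on bead-held 8-mer peptides fused to a cDNA oligonucleotide. The cleavage Z-score was obtained by lowess-adjusting log sequencing counts of released DNA against furin-free reactions and scaling by median absolute deviation.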

furin, P09958, sequence (P09958 whole entry): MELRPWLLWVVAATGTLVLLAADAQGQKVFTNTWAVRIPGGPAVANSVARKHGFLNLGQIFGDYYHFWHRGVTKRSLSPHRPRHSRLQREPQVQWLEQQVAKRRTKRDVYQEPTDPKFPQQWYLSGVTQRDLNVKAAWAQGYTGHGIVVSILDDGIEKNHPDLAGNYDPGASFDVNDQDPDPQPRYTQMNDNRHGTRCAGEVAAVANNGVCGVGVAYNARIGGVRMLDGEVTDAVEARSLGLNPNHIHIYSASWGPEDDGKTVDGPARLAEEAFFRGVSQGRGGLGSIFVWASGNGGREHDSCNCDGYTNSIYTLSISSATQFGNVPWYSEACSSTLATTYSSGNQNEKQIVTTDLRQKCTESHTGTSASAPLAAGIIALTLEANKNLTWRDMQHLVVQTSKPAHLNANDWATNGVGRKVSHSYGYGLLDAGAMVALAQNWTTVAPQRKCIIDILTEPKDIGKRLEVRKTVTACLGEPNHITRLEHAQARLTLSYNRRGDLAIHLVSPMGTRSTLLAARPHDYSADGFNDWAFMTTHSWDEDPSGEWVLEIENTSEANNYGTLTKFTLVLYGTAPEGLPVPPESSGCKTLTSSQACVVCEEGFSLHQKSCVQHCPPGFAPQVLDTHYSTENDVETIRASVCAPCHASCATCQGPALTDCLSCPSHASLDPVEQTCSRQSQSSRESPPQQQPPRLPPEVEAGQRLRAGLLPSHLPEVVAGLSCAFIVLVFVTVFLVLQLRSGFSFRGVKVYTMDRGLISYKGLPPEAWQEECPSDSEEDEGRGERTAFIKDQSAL

Sequence | furin cleavage Z-score (7.5 min) | furin cleavage Z-score (15 min) | furin cleavage Z-score (30 min)
CAVTPCSGSWAGNASASA [HC1830] | -0.794 (inactive) | -0.739 (inactive) | -0.453 (inactive)
CAKDSRFFRYAGNASASA [FS-808] | 0.318 (inactive) | -0.509 (inactive) | 1.08
CATAQRHRRYAGNASASA [FS-628] | 8.01 (active) | 10.1 (active) | 9.56 (active)
CAAKAKRRRSAGNASASA [FS-744] | 10.8 (active) | 11.8 (active) | 8.83 (active)
CAEKAVERRSAGNASASA [FS-1191] | 0.591 (inactive) | 2.02 | 0.505 (inactive)
CAGNITRVESAGNASASA [HC1280] | -0.34 (inactive) | -0.548 (inactive) | 1.72
CAYVSRLRRVAGNASASA [FS-1441] | 4.8 (active) | 5.42 (active) | 4.8 (active)
CAPEARLRRVAGNASASA [FS-839] | 0.0356 (inactive) | 3.09 | 2.39
CARFARLRRVAGNASASA [FS-853] | 4.92 (active) | 7.36 (active) | 5.85 (active)
CALVCCSMSYAGNASASA [HC1985] | -0.475 (inactive) | -0.242 (inactive) | 0.0858 (inactive)
CAHGPTPLLYAGNASASA [HC970] | -1.77 (inactive) | -1.23 (inactive) | -0.927 (inactive)
CARGKRELRMAGNASASA [FS-2933] | 7.15 (active) | 8.97 (active) | 10 (active)
CARGKREAGLAGNASASA [FS-1950] | 10.7 (active) | 12 (active) | 9.85 (active)
CAAACRAAGLAGNASASA [HC1521] | -0.658 (inactive) | -1.9 (inactive) | -0.337 (inactive)
CARFKKNAGLAGNASASA [FS-2258] | 0.96 (inactive) | -0.927 (inactive) | 0.128 (inactive)
CARGKRFRPRAGNASASA [FS-2209] | -0.464 (inactive) | 0.0565 (inactive) | 0.308 (inactive)
CADVKFPGGGAGNASASA [HC171] | -0.433 (inactive) | -1.81 (inactive) | -2.39 (inactive)
CACLVDYPYRAGNASASA [HC464] | -1.54 (inactive) | -2.22 (inactive) | 0.308 (inactive)
CAPKRRKPRVAGNASASA [FS-1242] | 8.95 (active) | 11.6 (active) | 8 (active)
CAQKGRKPRDAGNASASA [FS-1056] | 15 (active) | 14.9 (active) | 10.2 (active)
CACSRRKPRDAGNASASA [FS-752] | 11.2 (active) | 11.6 (active) | 9.05 (active)
CAPCRRKPRDAGNASASA [FS-838] | 14.7 (active) | 14.2 (active) | 11.5 (active)
CAPPGRMCRVAGNASASA [FS-1549] | 0.819 (inactive) | 0.646 (inactive) | 1.21
CAKMQRAPRDAGNASASA [FS-451] | -0.25 (inactive) | -0.389 (inactive) | -0.0248 (inactive)
CATRGRQPRVAGNASASA [FS-1575] | 0.424 (inactive) | 0.857 (inactive) | 1.04
CAVVQCSMSYAGNASASA [HC2042] | 0.93 (inactive) | 0.804 (inactive) | 0.223 (inactive)
CASMSYSWTGAGNASASA [HC1371] | -1.4 (inactive) | -0.78 (inactive) | -0.275 (inactive)
CAVVCCSMMYAGNASASA [HC2066] | 0.37 (inactive) | -1.1 (inactive) | -0.477 (inactive)
